# Pf growth 48h: P. falciparum growth inhibition at 48 hours (one generation). P. falciparum luciferase growth in erythrocytes, 48 h. Potency, µM (series often up to 28.7 µM), most hits filed as inhibitors. 5.9% of 310,000 active
#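 Parasite viability was followed by luminescence of a genomically integrated firefly luciferase. Cultures held 0.1% parasitemia at 2% hematocrit (final), incubated under 5% CO2 at 37 C.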
# HCV inhibitor: HCV inhibition; Huh7.5.1 HCVcc-Cre infection, luciferase reporter, 44 h; Potency, µM (doses to about 41.8 µM), usual class: inhibitors; 3.4% of 340,000 active; AID 651820
#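 Infectious HCV cell culture screen: compound-treated cells (1,000/well, pre-plated 4 h) are infected with HCVcc-Cre at roughly 0.5 moi and grown 44 h. Infection is quantified by luciferase signal after 15 min substrate incubation at room temperature.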
# Pf growth 96h: P. falciparum growth inhibition at 96 hours | P. falciparum luciferase reporter growth, 96 h | Potency, µM (titrated, usually from 28.7 µM), usual class: inhibitors | 6.9% of 320,000 active
#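 Cell-based qHTS: luciferase-tagged P. falciparum in erythrocytes (2% hematocrit, 0.05% parasitemia final) incubated with compounds for 96 hours, 37 C, 5% CO2; luciferase detection reagent then added and luminescence measured.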
# HCMV inh: blocks human cytomegalovirus replication; HFF cells, HCMV-luciferase reporter, 72 h; active compounds read low; 4.5% of 410,000 active; AID 1259415; activity change, negative = inhibition, % at 57.5 µM; in the data active = activity change below about -60%; inconclusive = no clear call, values can overlap the other calls; inactive = above about -39%
#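 Two-dose cell screen: HFF monolayers treated with compounds and infected with luciferase-expressing HCMV at 1 PFU/cell, 72 h at 37C, then lysed for luciferase measurement.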
# Numbers stand for hits; n = inactive; u = inconclusive; x = not tested or not shown; [ ] = dose if it differs, or a comment. Compounds with a hit are over-represented: about 13% of the library has one in this group of screens. Unless noted, calls come from the whole dose curve; as a rule, active = well fitted inhibition curve with a large enough effect; inconclusive = small, poorly fitted or top-dose-only effect, or another doubt; inactive = no such curve, though single readings can be large or run the other way.
SMILES,Pf growth 48h,HCV inhibitor,Pf growth 96h,HCMV inh
CCc1nc(N2CCN(S(=O)(=O)c3ccc(Br)cc3)CC2)c2c(C)c(C)sc2n1,x,13µM,x,n
O=C(c1cccs1)N1CCCc2cc(NS(=O)(=O)c3ccc(F)cc3)ccc21,x,x,x,n
COC(=O)c1cc(OC)c(OC)cc1NC(=O)CN1CCCCC1,n,u,n,n
COc1ccc(OC)c([C@@H]2Nc3ccc(C(=O)O)cc3[C@@H]3C=CC[C@@H]32)c1,x,x,x,n
Cc1ccccc1NC(=O)C1(NC(=O)c2cccc(N3C(=O)CSC3c3ccccc3)c2)CCCCC1 (configuration not stated),12µM,n,u,n
COc1ccccc1Cn1c(=O)c2ccccc2n2c(SCc3csc(C)n3)nnc12,u,n,5.22µM,n
CCCCC(=O)N1CCN(c2nc3ccc(F)cc3s2)CC1,n,u,n,u
COc1ccc(-c2nc3sc(CCNC(=O)C(=O)Nc4cc(C)cc(C)c4)c(C)n3n2)cc1,x,x,x,n
COc1ccc(C2=NN(C(=O)c3cccs3)C(c3ccccc3OC)C2)cc1OC (configuration not stated),u,10µM,n,n
Cc1ccc(NC(=O)C(=O)c2cc(C)n(-c3ccc(F)cc3)c2C)cc1C,x,x,x,n
Cc1cc(OCc2cc(C(=O)N(C)CCOc3ccccc3)no2)cc(C)c1Cl,n,u,n,n
CCCCCCC[n+]1ccc(-c2cc[n+](CCCCCCC)cc2)cc1,0.41µM,u,0.33µM,-101
O=[N+]([O-])c1ccc(N/N=C/c2cccc(O)c2O)c(S(=O)(=O)N2CCOCC2)c1,u,2.82µM,u,n
Cn1c(SCC(=O)c2ccccc2)nnc1-c1ccco1,n,n,15µM,n
O=C1Cc2cc(S(=O)(=O)Nc3cccc([N+](=O)[O-])c3)cc3c2N1CCC3,n,u,6.6µM,u
CC(=O)C1CCC2(O)C3CCC4=CC(=O)CCC4(C)C3CCC12C (configuration not stated),x,n,x,n
Cc1oc(-c2ccccc2)nc1Cn1cccc1C1=NC(c2ccccc2)CO1 (configuration not stated),u,u,5.2µM,n
COc1ccc(OCC(=O)N2CCN(C(=O)c3cccc4ccccc34)CC2)cc1,n,n,x,n
Cc1cccc(C(=O)Nc2ccc(N3CCC(N4CCCCC4)CC3)c(C(=O)O)c2)c1,x,x,x,n
Nc1c(C(=O)Nc2ccc(Cl)cc2)sc2nc3c(cc12)N1CCC3CC1,x,x,x,-86.1
O=C(CSc1nnc(COc2ccc(Cl)cc2)o1)N1CCCC1,n,n,n,n
Cn1c(CC(=O)Nc2ccccc2)nnc1SCC(=O)NC1=NCCS1,n,n,2.6µM,n
Cc1nn(Cc2ccc(Cl)cc2)c(C)c1NC(=O)c1noc2c1CCCCC2,u,u,n,n
c1ccc(-c2ccc(CN3CCSCC3)cc2)cc1,n,n,13µM,n
CCOc1cc(-c2nc(-c3ccc(Br)cc3)no2)cc(OCC)c1OCC,x,x,x,n
SMILES,Pf growth 48h,HCV inhibitor,Pf growth 96h,HCMV inh
CC(=O)c1ccc(N2CCN(C(=O)CS(=O)(=O)c3cccc4nsnc34)CC2)cc1,x,x,x,n
COc1ccccc1C1C(C(C)=O)=C(C)N=c2s/c(=C\c3cc(OC)c(OC)c(OC)c3)c(=O)n21 (configuration not stated),9.3µM,u,u,n
Cc1ccc(CCNC(=O)c2ccc(CSCc3ccccc3C)o2)cc1,x,x,x,n
COc1ccc(NC(=O)C2Cc3c(-c4ccc(Cl)cc4)ccnc3O2)cn1 (configuration not stated),x,x,x,-82
COc1ccc(-n2nc(C(=O)N3CCN(c4cccc(C)c4C)CC3)c3c4ccccc4n(C)c3c2=O)cc1Cl,x,x,x,n
COc1ccc2c(c1)[C@H]1[C@H](CO2)[C@H](c2ccccc2)[C@]2(C)C(=O)Nc3cc(C)ccc3C(=O)N12,x,u,x,n
CCOC(=O)C1CCC(CN(Cc2c(Cl)cccc2Cl)S(=O)(=O)c2ccc(Cl)cc2)CC1 (configuration not stated),x,x,x,n
CN(C)S(=O)(=O)c1cccc(NC(=O)c2cccc(S(=O)(=O)N3CCc4ccccc43)c2)c1,5.9µM,11µM,9.3µM,-95
COc1ccccc1C(=O)NCCCCNC(=O)c1ccccc1OC,x,n,x,n
CC(C)(C)C(=O)OC1=CN(Cc2ccccc2)S(=O)(=O)c2ccccc21,x,x,x,n
Nc1nc(-c2ccc(Cl)cc2)cc(C(F)(F)F)n1,n,n,7.4µM,n
CCc1nc2sc3c(O)cc(=O)[nH]c3c2cc1C,n,n,u,-81
CCN(CC)CCn1c(NCc2ccc(OC)cc2)nc2ccccc21,n,u,n,-100
O=C(c1ccc(S(=O)(=O)N2CCCCC2)cc1)N1CCc2ccccc2C1,u,n,3.29µM,n
O=S(=O)(c1ccc(NC(=S)N2CCOCC2)cc1)N1CCCCC1,x,x,x,n
CC(C)(C)C1CCC(OC(=O)C[N+]2(C)CCCC2)CC1 (configuration not stated),u,n,n,n
CC(C)CCOP(=O)(c1ccccc1)c1ccccc1,15µM,n,u,n
Cc1cccc(NC(=O)N2CCc3c(sc4c3CCCC4)C2c2ccc(F)cc2)c1 (configuration not stated),x,x,x,n
Cn1c(CNC(=O)Nc2ccccc2)nnc1SCc1ccccc1,n,n,x,n
Cc1ccc(C2=NN(C(=O)CCC(=O)O)C(c3cn(-c4ccccc4)nc3-c3ccc(C)cc3)C2)cc1 (configuration not stated),u,n,n,-60
Cc1ccc2c(c1)[C@H]1[C@H](CO2)[C@H](c2ccccc2)[C@]2(C)C(=O)Nc3ccc(F)cc3C(=O)N12,x,u,x,n
COC(=O)[C@H]1[C@H]2C[C@@H]3c4[nH]c5cc(OC)ccc5c4CCN3C[C@H]2C[C@@H](OC(=O)c2cc(OC)c(OC)c(OC)c2)[C@@H]1OC,1.5µM,u,1.7µM,n
Cc1ccc(C(=O)NCCC(=O)NCc2ccco2)cc1,n,n,10µM,n
CC1CCN(CCCNC(=O)c2ccc3c(=O)n(Cc4ccc(Cl)cc4)c(=S)[nH]c3c2)CC1,13.1µM,u,n[5.75 µM],n
CCCC(=O)N1CCc2cc(OC)c(OC)cc2C1COc1ccc2c(C)cc(=O)oc2c1 (configuration not stated),x,x,x,n
CN[C@H](C)CCC=C(C)C,0.151µM,x,u,x
CCCOc1ccc(Oc2nc(NCC(C)C)nc(N(C)C)n2)nn1,x,x,x,n
Cc1ccc2[nH]c3c(NCCCN4CCCC4=O)ncnc3c2c1,u,n,u,n
CCOc1cc(CNc2ccc3cn[nH]c3c2)ccc1OC,x,u,13µM,n
